Assay results taken from PubChem BioAssay (NCI).
Compounds without any hit were thinned out: in the full panel of roughly 83,000, 20% have a hit.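 Method: cells in 96-well plates; compound added at one concentration; 48 h incubation; percent growth measured; values under 10 scored active.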 A number with no mark means an inactive call. Activity calls are given as the source filed them.

Assays:
Assay in all cases: NCI-60 one-dose screen, 48 h (100 = growth as untreated, 0 = no growth, -100 = all killed)
NCI-H23 lung = details: 10 µM unless noted
786-0 renal = details: 10 µM unless noted
DU-145 prostate = details: 10 µM unless noted
MDA-MB-231 breast = details: 10 µM unless noted
SF-268 CNS = details: 10 µM unless noted
SF-539 CNS = details: 10 µM unless noted
M14 melanoma = details: 10 µM unless noted
HCT-15 colon = details: 10 µM
UACC-62 melanoma = details: 10 µM unless noted
LOX IMVI melanoma = details: 10 µM unless noted
SK-MEL-28 melanoma = details: 10 µM unless noted
ACHN renal = details: 10 µM unless noted
OVCAR-5 ovarian = details: 10 µM unless noted
OVCAR-3 ovarian = details: 10 µM unless noted
NCI/ADR-RES ovarian = details: 10 µM unless noted
T-47D breast = details: 10 µM unless noted
MDA-MB-435 melanoma = details: 10 µM unless noted
SW-620 colon = details: 10 µM unless noted
MCF7 breast = details: 10 µM unless noted
KM12 colon = details: 10 µM unless noted

SMILES | growth (NCI-H23 lung) | growth (786-0 renal) | growth (DU-145 prostate) | growth (MDA-MB-231 breast) | growth (SF-268 CNS) | growth (SF-539 CNS) | growth (M14 melanoma) | growth (HCT-15 colon) | growth (UACC-62 melanoma) | growth (LOX IMVI melanoma) | growth (SK-MEL-28 melanoma) | growth (ACHN renal) | growth (OVCAR-5 ovarian) | growth (OVCAR-3 ovarian) | growth (NCI/ADR-RES ovarian) | growth (T-47D breast) | growth (MDA-MB-435 melanoma) | growth (SW-620 colon) | growth (MCF7 breast) | growth (KM12 colon)
CC[CH2][Pb]([CH2]CC)([CH2]CC)[O]C(=O)C(F)(F)F | -46.4% (active) | -98.6% (active) | -100% (active) | -50.3% (active) | -82.3% (active) | -99.2% (active) | -91.6% (active) | -88.2% (active) | -83.2% (active) | -82.3% (active) | -97.2% (active) | -100% (active) | -99% (active) | -95.4% (active) | -36.6% (active) | -68.1% (active) | -97.1% (active) | -50.8% (active) | -79.7% (active) | -88.2% (active)
O=C1NC(=O)C(=Cc2cn(Cc3ccccc3)c3ccccc23)C(=O)N1 | 93.2% | 104% | 100% | 84.9% | 90.8% | 89.1% | 99.5% | 93.8% | 40.6% | 83.4% | 98% | 92.7% | 18.4% | 72.6% | 106% | 55.9% | 91.4% | 83.6% | 85.9% | 99.5%
C/C1=C/C(=O)O[C@@H]2C[C@@H](CC[C@H](C)/C=C\C=C\CC1)O[C@@](OCCc1ccccc1)([C@@H]1CSC(=O)N1)C2 | 35.1% | 9.36% (active) | -2.11% (active) | 11.8% | -42.9% (active) | 9.84% (active) | 38.5% | 46.3% | 24.3% | 4.46% (active) |  | 7.46% (active) | 11.2% | -48.7% (active) | 48.4% | 61% | 16.7% | 59.3% |  | 58.2%
O=C(O)C1(Br)CC12c1ccccc1-c1ccccc12 (stereo unspecified) | 97.1% | 101% | 111% | 115% | 100% | 103% | 102% | 101% | 103% | 96.1% | 114% | 99% | 104% | 103% | 104% | 82.5% | 108% | 111% | 93.4% | 99.7%
ClCCN(CCCl)C(c1ccccc1)c1ccc(Cl)cc1 (stereo unspecified) | 77.3% | 87.5% | 69.5% | 75.7% | 61.5% | 71.7% | 90.4% | 82.9% | 63.8% | 81.3% | 102% | 28.9% | 118% | 91.9% | 79% | 103% | 88% | 51.6% |  | 89.5%
O=[N+]([O-])c1ccc(/C=C/C=C/c2ccc(S(=O)(=O)F)cc2)c(Cl)c1 | 96.4% | 97.5% | 107% | 99.3% | 96.1% | 104% | 100% | 98% | 94.9% | 102% | 98.6% | 102% | 112% | 109% | 104% | 86.2% | 92.9% | 104% | 102% | 97.1%
O=C(CCc1ccco1)NC1CCN(CC2(c3ccc(Cl)cc3)CCC2)CC1 | -22.6% (active) | 20.4% | 24% | -6.18% (active) | 22.1% | 34.5% | 10.3% | 18.7% | 17% |  | 30.1% | 13.8% | 53.2% | 13.9% | 6.97% (active) | 15.4% | 4.28% (active) | 14.7% | 2.88% (active) | 1.4% (active)
O=C(CC1(O)C(=O)Nc2ccc(F)cc21)c1ccc(C(=O)NCC2CCC3(CC2)OOC2(CCCCC2)OO3)cc1 (stereo unspecified) | 34.9% | -78.5% (active) | 3.83% (active) | 41.5% | 63.4% | 7.74% (active) | 83.9% | 74.1% | 73.4% | 39.1% | 78.5% | -25.2% (active) | 87.3% | -50.1% (active) | 80% | 29.6% | 63.8% | 61.1% | 60.9% | 32.5%
